Source: PubChem BioAssay (EPA / NIEHS)
Inconclusive results are not listed. Activity calls are given as the source filed them. How the source made its calls: active means hit-call score of the fitted dose curve at least 0.9, where 1 is the maximum; inconclusive means response in the unintended direction; inactive means score below 0.9.

The molecules below were run against Androgen receptor (Homo sapiens) (UniProt P10275) (assay: ATG_AR_TRANS: Attagene TRANS-FACTORIAL HepG2 Assay for human Androgen Receptor (AR) (AID 2282973)). Conditions: HepG2 Attagene TRANS-FACTORIAL AR reporter transcription.
Androgen receptor (Homo sapiens), sequence (P10275 whole entry, looked up, the tested form may be a part): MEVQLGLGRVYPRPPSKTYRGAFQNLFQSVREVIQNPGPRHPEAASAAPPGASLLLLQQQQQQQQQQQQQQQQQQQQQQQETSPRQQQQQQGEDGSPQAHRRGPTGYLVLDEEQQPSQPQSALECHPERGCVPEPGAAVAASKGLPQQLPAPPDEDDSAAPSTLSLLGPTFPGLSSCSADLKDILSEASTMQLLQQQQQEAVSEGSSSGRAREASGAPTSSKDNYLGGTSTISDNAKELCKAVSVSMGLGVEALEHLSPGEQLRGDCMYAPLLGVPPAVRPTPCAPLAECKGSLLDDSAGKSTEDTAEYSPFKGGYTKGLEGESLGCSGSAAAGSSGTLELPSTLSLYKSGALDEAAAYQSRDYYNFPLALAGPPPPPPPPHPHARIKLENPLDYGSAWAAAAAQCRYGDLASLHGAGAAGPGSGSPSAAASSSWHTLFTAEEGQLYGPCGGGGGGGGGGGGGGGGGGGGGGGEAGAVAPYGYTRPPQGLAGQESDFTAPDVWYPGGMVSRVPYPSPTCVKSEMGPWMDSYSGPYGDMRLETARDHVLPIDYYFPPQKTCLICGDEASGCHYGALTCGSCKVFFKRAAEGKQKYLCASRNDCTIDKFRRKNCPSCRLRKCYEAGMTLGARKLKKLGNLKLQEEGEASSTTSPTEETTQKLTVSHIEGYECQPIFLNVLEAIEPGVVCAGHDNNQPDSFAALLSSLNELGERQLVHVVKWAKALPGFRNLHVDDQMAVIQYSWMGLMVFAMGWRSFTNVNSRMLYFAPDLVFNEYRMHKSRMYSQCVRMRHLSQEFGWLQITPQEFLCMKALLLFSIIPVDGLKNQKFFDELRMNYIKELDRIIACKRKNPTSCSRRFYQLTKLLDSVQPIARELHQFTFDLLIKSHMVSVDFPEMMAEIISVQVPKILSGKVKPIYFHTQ
How it was run: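 Readout is reporter transcript abundance, quantified by fluorescent RT-PCR products separated on capillary electrophoresis. Human HepG2 liver cells carried transiently transfected NR-Gal4 chimera plus GAL4-UAS reporter constructs and were dosed for 24 h; activity scored upward versus DMSO.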

SMILES	outcome
CC1(C)COP(Oc2ccccc2)OC1	inactive
O=C(N[C@H]1CN2CCC1CC2)c1ccc2c(c1)OCCO2	inactive
OC(c1ccc(Cl)cc1)(c1ccc(Cl)cc1)c1cccnc1	inactive
CCC(C)(C#N)N=NC(C)(C#N)CC (centres undefined)	inactive
COC(F)(C(F)(F)C(F)(F)F)C(F)(C(F)(F)F)C(F)(F)F (centres undefined)	inactive
O=C(NC(=O)c1c(F)cccc1F)Nc1cc(Cl)c(Oc2ncc(C(F)(F)F)cc2Cl)c(Cl)c1	inactive
Brc1ccc(Oc2c(Br)cc(Br)cc2Br)c(Br)c1	inactive
OC(Cc1ccccc1Cl)(Cn1[nH]cnc1=S)C1(Cl)CC1 (centres undefined)	inactive
CN(CCCC(O)c1cccnc1)N=O (centres undefined)	inactive
NC(=O)c1ccc(N)nc1	inactive
Cc1cc(C(C)(C)c2ccc(O)c(C)c2)ccc1O	inactive
O=S(=O)(F)C(F)(F)C(F)(F)C(F)(F)C(F)(F)F	inactive
CCOC(=O)Cc1ccccc1	inactive
COP(=S)(OC)Oc1cc(Cl)c(I)cc1Cl	inactive
